# PubChem BioAssay AID939 (National Center for Advancing Translational Sciences (NCATS), 2007)
# Records with an inconclusive call do not appear.
# Test: Confirmation Concentration-Response Assay for Agonists of the Thyroid Stimulating Hormone Receptor; note: reference of the scale not given here
# Details: HEK293 TSHR-CNG cells, membrane potential dye, cAMP; measured here: parental HEK293 counter-screen max
# Procedure, shortened: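 HEK 293 cells stably expressing TSHR and a cAMP-gated CNG channel; membrane potential dye with 100 uM RO 20-1724, compound added 30 min before fluorescence read (590 nm emission). Parental CNG-only HEK 293 cells served as counter-line.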
row,SMILES,max response [%]
1,Cc1cccc(NC(=O)CSc2nnc(-c3ccccc3)n2N)c1C,-2.22
2,O=S1(=O)N=C(Oc2ccccc2)c2ccccc21,-6.77
3,O=C(CN(Cc1ccc(F)cc1)S(=O)(=O)c1ccccc1)N1CCCCC1,-6.59
4,O=C(COC(=O)C1c2ccccc2Oc2ccccc21)Nc1ccc2c(c1)OCO2,8.54
5,O=C(CN(Cc1ccccc1Cl)C(=O)Cn1nnc(-c2cccs2)n1)NCC1CCCO1 (configuration not stated),8.66
6,Cc1ccccc1-c1nc(CN2CCC(C(=O)N3CCN(c4ccccn4)CC3)CC2)c(C)o1,17.1
7,CCOC(=O)c1ccc(NC(=O)c2ccc(CN3CCOCC3)cc2)cc1,11
8,COc1ccc(-c2cc(C(F)(F)F)nc(SCCC(=O)N3CCOCC3)n2)cc1,13
9,O=C1c2ccccc2C(=O)N1Cc1nc(-c2ccccc2)no1,21.1
10,CN(Cc1ccco1)C(=O)Cn1c(=O)oc2cc(S(=O)(=O)NCc3ccccc3)ccc21,-3.7
11,CN1C(=O)N(C)C2(c3ccccc3)Nn3c(s/c(=C/c4ccco4)c3=O)=NC12c1ccccc1 (configuration not stated),-0.854
12,Cc1ccc(N(CC(=O)NCc2ccco2)S(=O)(=O)c2ccccc2)cc1,-6.79
13,NC(=O)c1nsc(C(=O)N(CC(=O)NCc2ccc3c(c2)OCO3)C2CCCCC2)c1N,8.82
14,CCOC(=O)N1CCC(NC(=O)c2ccc(CNS(=O)(=O)c3ccc(F)cc3)cc2)CC1,8.37
15,O=C(C1COc2ccccc2O1)N1CCCC1 (configuration not stated),-1.94
16,CCCC(=O)C1=C(SCC)CC(C)(C)C(C(=O)OC)C1=O (configuration not stated),9.56
17,Nc1cc(CN2C(=O)c3ccccc3C2=O)cc(Cl)c1O,4.5
